# Results reported in PubChem BioAssay AID709 (SRMLSC, 2007).
# The whole screen tested about 65,000 compounds, of which about 3,600 (5.5%) were called active. Shown is part of a subset that was picked to be rich in actives. A number with no mark means an inactive call.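 The calls were made as follows: active = at 10 µM, mean starting fluorescence two-fold or more over control wells; inactive = the rest.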
# Test: intrinsic fluorescence of library compounds, ex339/em460 – biochemical, MLSMR library, data from DPM-DC assay, artefact control, profiling panel (AID 709);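 also: signal is the first read of a kinetic run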
# Conditions: compound autofluorescence, ex339/em460 nm, NADH buffer; at 10 µM; active compounds read high; 1 = no-compound wells, NADH background
row,Structure (SMILES),fluorescence fold increase
1,CCN(CC)c1ccc2cc(C(=O)O)c(=O)oc2c1,2.71 (active)
2,COC(=O)C(NC(C)=O)(Nc1nc2c(s1)CCCC2)C(F)(F)F (stereo not given),1.04
3,Cc1noc(C)c1COC(=O)Cn1c(C)nc2ccccc21,1.09
4,CCOc1ccc2[nH]c(=O)c(CN(CCCO)C(C)=O)cc2c1,3.27 (active)
5,CCN(CC)C(=O)CSc1nnc(-c2cccc(OC)c2)o1,1.05
6,CC(C)OCCCNc1ncnc2c1[nH]c1ccc(F)cc12,3.76 (active)
7,COc1ccc2[nH]c(=O)c(-c3noc(-c4ccc(F)cc4)n3)cc2c1,1.38
8,O=P(O)(CP(=O)(c1ccccc1)c1ccccc1)c1ccccc1,1.13
9,O=C1CC(c2cccc(F)c2)C2=C(CCCC2=O)N1 (stereo not given),1.17
10,O=C1C2(c3ccccc3)CN(CCCO)CC1(c1ccccc1)CN(CCCO)C2,1
11,COc1ccc(C(C(O)C(=O)c2c[nH]c3ccccc23)N2CCN(c3ccccc3)CC2)cc1 (stereo not given),1.15
12,O=C(NCc1ccco1)C1CCCN(S(=O)(=O)c2cnc[nH]2)C1 (stereo not given),1.08
13,Cc1ccc(C(=O)N2CCCCCC2)cc1Br,1.08
14,O=C(CN1CCN(C(=O)c2cccc(F)c2)CC1)Nc1ccccc1F,1.17
15,O=c1c(-c2ccc3c(c2)OCCO3)c(C(F)(F)F)oc2cc(O)cc(O)c12,1.07
16,O=S(=O)(c1cccc(S(=O)(=O)N2CCC(n3nnc4ccccc43)CC2)c1)N1CCCCC1,1.05
17,N#CCSc1nc2ccccc2c(=O)n1-c1ccccc1,1.11
18,CC1(C)CC(=O)C(C2=NC(C)(C)Cc3ccccc32)=C(O)C1,1.05
19,CCCC(=O)Nc1cc(OCC)c(NC(=O)NC2CCCCC2)cc1OCC,1.11
20,CC(=O)c1cc2c(cc1N)OCO2,1.13
21,CCOC(=O)N1CCN(C(=O)c2cc3c(ccc4ccccc43)oc2=O)CC1,3.93 (active)
22,CC(C)CCNc1nc(N2CCCC2)c2c(c1C#N)CCN(C)C2,1.63

row,Structure (SMILES),fluorescence fold increase
1,Cc1cn(C2C=CC(CO)O2)c(=O)[nH]c1=O (stereo not given),1.07
2,CCOC(=O)c1cn(CC(=O)Nc2ccc(C(C)C)cc2)nn1,1.16
3,COc1ccc(C2CC(=O)C=C(NCC3CCCO3)C2)cc1 (stereo not given),1.07
4,Cc1ccc(C(=O)CS(C)(=O)=O)cc1,1.35
5,CC1CCN(C(=O)CSc2ccc3nnc(-c4cccc(F)c4)n3n2)CC1,1.4
6,COc1ccc(-c2nc(-c3ccccc3)no2)c(OC)c1,1.12
7,CCC(=O)Oc1cccc(C(=O)Nc2ccc(-c3nnc(-c4ccco4)o3)cc2)c1,1.53
8,O=C(O)C1CCCCC1C(=O)Nc1ccc(Cl)cc1 (stereo not given),1.08
9,COc1ccc(N2C(=O)CCC(C(=O)Nc3ccccn3)C2c2ccc(OC)c(OC)c2)cc1 (stereo not given),0.92
10,COc1ccc2oc(=O)c(C(=O)N3CCCc4ccccc43)cc2c1,1.09
11,O=C(C1CCC(C(=O)N2CCCC2)CC1)N1CCCC1 (stereo not given),1.02
12,Cc1ccc(OCC(=O)Nc2ccc(-c3nc4ncccc4o3)cc2)cc1,3.7 (active)
13,CCc1c(C)nc(N2CCN(Cc3ccccc3)CC2)[nH]c1=O,1.06
14,Cc1ccc(Oc2nc3ccccc3n3c(C)nnc23)cc1,1.08
15,COc1ccc(S(=O)(=O)N2CCCC2)c(C)c1C,1.06
16,COc1cc2[nH]c(=O)n(CCC(=O)NC3CCN(Cc4ccccc4)CC3)c(=O)c2cc1OC,1.46
17,Cc1cc(C)nc(N(C#N)CC(=O)Nc2ccccc2)n1,1.1
18,O=C(Nc1ccc(Oc2ccccc2)cc1)c1ccco1,1.11
19,COc1ccc(CC(=O)Nc2ccc(-c3nnc(-c4ccc(C)cc4)o3)cc2)cc1,2.89 (active)
20,COc1ccc(C(=O)c2oc3ccc(Br)cc3c2NC(C)=O)cc1,1.11
21,CC(C)CC(=O)N=C1SC2CS(=O)(=O)CC2N1CCc1ccccc1 (stereo not given),1.1
22,COc1ccc(OC)c2c1sc(=NC(=O)CN1C(=O)CCC1=O)n2C,1.13

row,Structure (SMILES),fluorescence fold increase
1,Cc1ccccc1NC(=O)c1ccccc1,1.09
2,CCc1nc(Nc2ccc3nccnc3c2)c2oc3ccccc3c2n1,2.54 (active)
3,O=C(NCc1ccco1)c1cccn2c(=O)c3cc(Br)ccc3nc12,2.53 (active)
4,COc1cc2ccccc2cc1C(=O)Nc1ccc(S(=O)(=O)Nc2cc(C)on2)cc1,1.32
5,O=C(COC(=O)c1ccc(Oc2ccccc2)cc1)Nc1nnc(-c2ccccc2)o1,1.19
6,N#Cc1nc(-c2ccc(OCc3ccccc3)cc2)oc1NCCCN1CCOCC1,3.88 (active)
7,O=C(O)C1CCN(S(=O)(=O)N2CCOCC2)CC1,1.1
8,COc1ccc(-n2c(C)cc(C(=O)CSc3nnc(-c4cccs4)o3)c2C)cc1,1.07
9,O=C(c1cccs1)N(C(=O)c1cccs1)c1ccccn1,1.09
10,O=C(Cn1c(-c2ccccn2)nc2ccccc21)NCCN1CCOCC1,1.39
11,CSc1nc(C)nc2c1c(=O)n(C)c(=O)n2C,1.11
12,O=C(Oc1cccnc1)c1cc2ccccc2oc1=O,1.24
13,COc1cc(NS(=O)(=O)c2ccc(NC(C)=O)cc2)cc(OC)c1,1.13
14,Cc1nc2c(-c3ccccc3)c(C)[nH]n2c(=O)c1Cl,2.16 (active)
15,NC(=O)CSC1=Nc2ccccc2C2=NC(CCC(=O)NCc3ccc(F)cc3)C(=O)N12 (stereo not given),3.51 (active)
16,C=CCn1c2ccccc2c2nnc(SC(CC)C(=O)Nc3nc(C)c(C(=O)OCC)s3)nc21 (stereo not given),1.22
17,O=C(CCOc1ccccc1)NCc1ccccc1,1
18,Cc1nc(Nc2ccc3c(c2)OCCO3)c2nnn(Cc3ccccc3Cl)c2n1,2.39 (active)
19,COc1ccccc1N1CCN(C(=O)Cn2nnc(-c3cccs3)n2)CC1,1.07
20,O=C(Nc1cccc(OCC(=O)N2CCOCC2)c1)C1CCCCC1,1.05
21,Clc1cccc(-c2nc3nc4ccccc4nc3n2Cc2ccco2)c1,1.65
